Luciferase inh: inhibitors of firefly luciferase; P08659; purified firefly luciferase, luminescence, 8 min; Potency, µM (highest dose often 57.1 µM), most hits filed as inhibitors; 2.2% of 72,000 active; AID 411; also: nearly all actives have a fitted effect of over 40% in size
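Luminescence read-out after 8 min at room temperature; enzyme reaction used luciferin plus 10 uM ATP (linear range) in imidazole buffer pH 7.2 with KCl, MgCl2, Tween 20 and BSA. Each sample was run as a titration.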
Peg3 imprint: genomic imprint erasure induction | mouse ES Peg3-LacZ reporter, beta-gal luminescence, 40 h | Potency, µM (titrated, usually from 60.7 µM), usual class: activators | 0.02% of 110,000 active | AID 1948
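Each well holds 300 Peg3LacZ-Neo (maternal) female ES cells incubated 40 h at 37C, 5% CO2. LacZ is measured by BetaGlo luminescence, with AC50 and maximum efficacy derived from dose-response curves.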
IkB signaling: suppresses IkB signaling in ABC-DLBCL reporter cells; ABC-DLBCL IkBa-CBG/CBR dual luciferase ratio, 4 h; response scale: scaled: untreated 0%, proteasome inhibitor 100%; Potency, µM (top dose mostly 57.1 µM); 0.04% of 110,000 active; AID 445; active = well fitted curve in the direction sought with a large enough effect in the signal ratio, not every such curve was filed as active; inconclusive = small, poorly fitted or top-dose-only effect, or a change in a side signal; the % refers to the signal ratio;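 also: the direction sought is a rising ratio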
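Luminescence ratio of IκBα-fused green versus native red beetle luciferase in OCI-Ly3 cells, 4 h post-doxycycline with compound; red signal alone, scaled from basal (0%) to zero light (-100%), flagged nonspecific or cytotoxic effects.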
p53ts 39C tox: cytotoxicity in p53ts cells at nonpermissive temperature. H1299-p53A138V viability at 39C, ATP luminescence, 24 h. Potency, µM (series often up to 46.1 µM), hits mostly cytotoxic. 1.5% of 130,000 active; also: nearly all actives have a fitted effect of over 55% in size
p53ts 32C tox: p53ts cell cytotoxicity, permissive temperature. H1299-p53A138V at 32C, ATP luminescence viability, 24 h. Potency, µM (doses to about 46.1 µM), most hits filed as cytotoxic. 0.93% of 130,000 active. AID 924; also: nearly all actives have a fitted effect of over 55% in size
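H1299-p53 A138V cells (temperature-sensitive p53) exposed 24 h to up to 46 uM compound at 32C, where p53 is wild-type in conformation. Viability read as ATP luminescence and normalised to DMSO and 100 uM tamoxifen. AC50 fitted with the Hill equation.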
IMPase cell inh: cell-permeable inhibitors of inositol monophosphatase (IMPase). 120,000 tested, under 10 active. P97697. AID 901. inhibition (IP1 accumulation), % at 46.1 µM. CHO-M1 cells, IP1 accumulation, HTRF TR-FRET ratio; active = well fitted curve in the direction sought with a large enough effect in the signal ratio, not every such curve was filed as active; inconclusive = small, poorly fitted or top-dose-only effect, or a change in a side signal; inactive = no such curve, though single readings can be large or run the other way; the % refers to the signal ratio;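 also: cells stimulated with carbachol in lithium chloride buffer; higher means more IMPase inhibition seen as more IP1 and lower FRET ratio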
Target sequence (P97697 whole entry, looked up): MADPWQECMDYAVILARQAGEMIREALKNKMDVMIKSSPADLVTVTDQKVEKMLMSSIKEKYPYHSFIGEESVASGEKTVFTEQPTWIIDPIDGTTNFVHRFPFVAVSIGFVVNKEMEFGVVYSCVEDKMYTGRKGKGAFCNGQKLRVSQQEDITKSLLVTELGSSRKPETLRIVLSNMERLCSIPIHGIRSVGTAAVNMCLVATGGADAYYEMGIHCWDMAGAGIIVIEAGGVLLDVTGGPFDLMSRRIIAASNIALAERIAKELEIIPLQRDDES
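CHO-M1, 2000 cells/well, cultured 16–30 h; cpd up to 46 uM; carbachol (50 uM solution, stimulation buffer w/ 50 mM LiCl, pH 7.4), 30 min 37C; IP-One TR-FRET, 10 min RT; Ex 320/Em 665, 620; Hill-fit AC50.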
Numbers stand for hits; [ ] = remark or other dose. This excerpt belongs to a sample that is enriched for hits. Unless noted, calls follow the shape of the dose curve; as a rule, active = well fitted curve in the direction sought with a large enough effect; inconclusive = small, poorly fitted or top-dose-only effect, or another doubt; inactive = no such curve, though single readings can be large; an effect the other way counts as inactive or inconclusive.

For Cc1cccc(NC(=O)Nc2ccc(F)cc2)n1 the results were Peg3 imprint inactive[10.9 µM], IkB signaling inactive, p53ts 39C tox inactive, p53ts 32C tox inactive and IMPase cell inh inactive.
CCS(=O)(=O)Nc1cc(-c2cn3ccc(C)cc3n2)ccc1C was read as Peg3 imprint inactive[10.9 µM], IkB signaling inactive, p53ts 39C tox 13µM and p53ts 32C tox inconclusive.
CCOC(=O)c1cccc(NC(=O)c2cc3cc4ccc(C)cc4nc3s2)c1 was read as Peg3 imprint inactive[10.9 µM], IkB signaling inconclusive, p53ts 39C tox 10µM, p53ts 32C tox inactive and IMPase cell inh inactive.
`CCCCN(C)C(=O)CSc1c2c(nc3ccc(Cl)cc13)CCCC2` gave Peg3 imprint inactive[10.9 µM], IkB signaling inconclusive, p53ts 39C tox inconclusive and p53ts 32C tox inconclusive.
For Cc1ccc(NC(=O)Nc2cccc(C)n2)cc1 the results were Peg3 imprint inactive[10.9 µM], IkB signaling inactive, p53ts 39C tox 15.8µM, p53ts 32C tox 12.6µM and IMPase cell inh inconclusive.
For CC(=O)c1c(O)c(C)c(O)c2c1OC1=CC(=O)[C@H](C(C)=O)C(=O)[C@]12C the results were Luciferase inh inactive[11.4 µM] and IkB signaling inactive[11.4 µM].
Screening CCN(Cc1ccccc1)S(=O)(=O)c1cc(C(=O)NCC2CCCCC2)ccc1OC returned p53ts 39C tox inactive and IMPase cell inh inactive.
Screening Cc1ccc(NC(=O)Cn2c(=O)n(CC(=O)NCCc3ccccc3)c(=O)c3ccccc32)cc1C returned Peg3 imprint inactive[10.9 µM], IkB signaling inconclusive, p53ts 39C tox 10µM, p53ts 32C tox inactive and IMPase cell inh inconclusive.
O=C(Nc1cccc(F)c1)c1c(F)c(F)c(F)c(F)c1F was read as Luciferase inh inactive, Peg3 imprint inactive, IkB signaling inactive, p53ts 39C tox inactive, p53ts 32C tox inactive and IMPase cell inh inactive.
For CC(=O)Nc1cccc(NC(=O)CSc2cn(CC(=O)N(C(C)C)C(C)C)c3ccccc23)c1 the results were Peg3 imprint inactive[10.9 µM], IkB signaling inactive, p53ts 39C tox inactive and p53ts 32C tox inactive.
Cn1c(-c2ccccc2)cnc1SCc1nc2ccccc2c(=O)[nH]1 was read as Luciferase inh 5.01µM, Peg3 imprint inactive, IkB signaling inactive, p53ts 39C tox inconclusive, p53ts 32C tox 12.6µM and IMPase cell inh inactive.
Screening O=C(NCCN1CCOCC1)c1ccc(-n2c(=O)c(=O)[nH]c3ccccc32)cc1 returned p53ts 39C tox inactive and p53ts 32C tox inactive.
`COc1ccccc1C(=O)N1CCN(Cc2cc(=O)oc3cc(C)ccc23)CC1` gave Peg3 imprint inactive[10.9 µM], IkB signaling inactive, p53ts 39C tox inactive and p53ts 32C tox inactive.
For COc1ccccc1-n1cc(C(=O)NCC(=O)N2CCN(c3ccccc3)CC2)c2ccccc2c1=O the results were Luciferase inh 2µM, Peg3 imprint inactive, IkB signaling inactive, p53ts 39C tox 12.6µM, p53ts 32C tox 12.6µM and IMPase cell inh inactive.
`Cc1noc(C(=O)NCc2ccccc2)c1Cl` gave IMPase cell inh inactive.
`O=C(Nc1ccc(F)cc1Cl)c1cnc(N2CCOCC2)c2ccccc12` gave Peg3 imprint inactive[10.9 µM], IkB signaling inactive, p53ts 39C tox inactive and p53ts 32C tox inactive.
`CCN(C(=O)CSc1nc(-c2ccc(C(C)C)cc2)no1)c1cccc(C)c1` gave Peg3 imprint inactive[10.9 µM], IkB signaling inactive, p53ts 39C tox inactive and p53ts 32C tox inactive.
For C[C@H]1C[C@@H]2[C@H]3CCC4=CC(=O)C=C[C@@]4(C)[C@]3(Cl)[C@@H](Cl)C[C@]2(C)[C@]1(O)C(=O)COP(=O)(O)O the results were Luciferase inh inactive[11.4 µM] and IkB signaling inactive[11.4 µM].
For CCOc1ccc2nc(C)cc(Nc3ccccc3OCC)c2c1 the results were Peg3 imprint inactive[10.9 µM], IkB signaling inactive, p53ts 39C tox 7.9µM, p53ts 32C tox inactive and IMPase cell inh inactive.
For Cc1ccc2c(c1)c1cccc3c1n2CCN3CCC(N)=O the results were Luciferase inh 10µM, Peg3 imprint inactive, IkB signaling inactive, p53ts 39C tox inactive, p53ts 32C tox inactive and IMPase cell inh inactive.

Compound activity: PubChem BioAssay, National Center for Advancing Translational Sciences (NCATS)
